Source: PubChem BioAssay AID602281 (The Scripps Research Institute Molecular Screening Center, 2012)
The campaign covered roughly 360,000 compounds. About 2,900 (0.81%) were called active. Shown is part of a subset that was picked to be rich in actives. Values without a mark were called inactive.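 The calls were made as follows: active = inhibition above the mean inhibition across every tested compound plus 3 SD (cut at about 22% in these data); inactive = the rest.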

Target: Perilipin-5 (Homo sapiens) + 1-acylglycerol-3-phosphate O-acyltransferase ABHD5 (Homo sapiens) (UniProt Q00G26+Q8WTS1)
Sequence (Q00G26 whole entry, looked up): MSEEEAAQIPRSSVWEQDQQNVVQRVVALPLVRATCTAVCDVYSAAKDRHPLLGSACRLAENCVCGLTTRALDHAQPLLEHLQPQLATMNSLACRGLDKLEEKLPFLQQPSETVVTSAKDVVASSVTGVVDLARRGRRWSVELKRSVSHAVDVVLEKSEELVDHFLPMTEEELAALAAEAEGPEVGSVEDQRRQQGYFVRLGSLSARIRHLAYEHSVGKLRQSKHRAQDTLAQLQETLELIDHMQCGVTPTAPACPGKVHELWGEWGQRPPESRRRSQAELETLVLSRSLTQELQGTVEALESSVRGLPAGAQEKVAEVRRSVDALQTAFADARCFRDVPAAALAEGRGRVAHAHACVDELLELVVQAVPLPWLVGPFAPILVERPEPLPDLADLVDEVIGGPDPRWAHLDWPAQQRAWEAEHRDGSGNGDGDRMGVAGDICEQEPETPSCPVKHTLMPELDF
Sequence (Q8WTS1 whole entry, looked up): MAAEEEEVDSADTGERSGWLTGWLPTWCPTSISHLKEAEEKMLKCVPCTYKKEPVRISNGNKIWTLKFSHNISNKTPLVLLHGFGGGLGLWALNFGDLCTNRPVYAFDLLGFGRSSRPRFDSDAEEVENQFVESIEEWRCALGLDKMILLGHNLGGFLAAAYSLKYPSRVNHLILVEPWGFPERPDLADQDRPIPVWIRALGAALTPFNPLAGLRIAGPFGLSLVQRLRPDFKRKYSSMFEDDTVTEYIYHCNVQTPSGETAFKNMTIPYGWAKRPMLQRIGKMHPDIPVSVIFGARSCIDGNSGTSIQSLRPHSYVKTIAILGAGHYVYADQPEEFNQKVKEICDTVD
Experiment: blockers of ABHD5 binding to perilipin-5 – cell lysate, split luciferase complementation, luminescence, primary screen (AID 602281);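 also: 0% = DMSO only wells and the 100% control is not disclosed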
Conditions: Split G. princeps luciferase complementation, 4 h, at 4 µM, hits give high values

SMILES	inhibition
CCN(CC(=O)Nc1c(F)cccc1F)C(=O)c1ccc(S(=O)(=O)N2CCCCC2)cc1	0.66%
O=C(N[C@H]1C/C=C\C(c2cccc(F)c2)N(Cc2ccccc2)C(=O)C1)OCC1c2ccccc2-c2ccccc21 (stereo partly drawn)	-1.93%
CCN(CC)CCNS(=O)(=O)c1ccc(/C=C/C(=O)O)cc1	4.35%
COc1ccccc1C(=O)NCC(=O)OCC(=O)NNC(=O)c1ccc(Br)cc1	-4.52%
CC(OC(=O)CCCOc1ccccc1)C(=O)Nc1ccc(Cl)cn1 (stereo not drawn)	-0.81%
O=C(CCc1nnc2ccc(NCc3ccco3)nn12)Nc1cc(F)ccc1F	22.5% (active)
COc1ccc(C(=O)c2c3ccc([N+](=O)[O-])cc3[n+]([O-])n2CCCN)cc1	-9.06%
Cc1ccc(C(c2sc3nc(C)nn3c2O)N2CCN(c3ccc(F)cc3)CC2)cc1 (stereo not drawn)	-0.55%
COc1cccc(-c2sc3ccc(OC)cc3c2-c2ccc(OCCN3CCCCC3)cc2)c1	14.8%
COC(=O)Cc1ccc(OC(=O)C2CCN(S(=O)(=O)c3ccc(OC)c(OC)c3)CC2)cc1	4.12%
O=C(CCNS(=O)(=O)c1ccccc1C(F)(F)F)Nc1ccncc1	3.18%
CCOC(=O)c1cccc(NC(=O)CCc2nnc3ccc(N4CCOCC4)nn23)c1	-2.37%
CCc1cccc(NC(=O)CCCN2C(=O)C(c3ccccc3)Oc3cccnc32)c1 (stereo not drawn)	-1.01%
Cc1cc(NC(=O)COC(=O)COc2ccc(Cl)cc2C)c([N+](=O)[O-])cc1C	4.5%
FC(F)(F)c1cc(-c2ccco2)nc(NCc2ccc(Cl)cc2)n1	-5.83%
NC(=O)C1CCN(C(=O)c2ccc(-c3ccccc3)cc2)CC1	5.48%
CCOc1ccc(N(CC(=O)NCCc2ccc(OC)cc2)S(C)(=O)=O)cc1	-0.93%
O=C(CCCN1C(=O)C(c2ccccc2)Oc2cccnc21)Nc1ccccc1Br (stereo not drawn)	6.82%
Cc1ccc(C2=NN(C(=O)CSc3nc(N)cc(N)n3)C(c3ccco3)C2)cc1 (stereo not drawn)	12.7%
CC(=O)OCCOCn1cnn2c(=O)c(Br)c(C)nc12	-1.92%

SMILES	inhibition
O=C(Nc1nnc(Cc2ccc(Cl)cc2)s1)c1cccnc1	10%
Cc1cc(C)c(S(=O)(=O)N2CCOCC2)cc1C	2.37%
COc1cccc(C(CC(=O)NCCN2CCOCC2)NS(=O)(=O)c2ccc(C)cc2)c1OC (stereo not drawn)	9.39%
CC(C)n1cnc2c(NCc3ccccc3)cc(OCC3CCN(C)CC3)cc21	52.1% (active)
CN(C)CCCN(C(=O)c1ccc(S(=O)(=O)N2CCCCCC2)cc1)c1nc2ccc(Br)cc2s1	22.3% (active)
OCCCC1CCCCN1Cc1nc(Cc2ccccc2Cl)no1 (stereo not drawn)	0.62%
O=C(NCc1ccco1)c1cnn2c(C(F)(F)F)cc(-c3ccco3)nc12	3.22%
Cc1ccc(S(=O)(=O)N[C@H](CO)C(C)C)cc1	2.76%
Cc1ccnc(NC(=O)CCC(=O)N(CC(=O)NCc2ccccc2)Cc2ccco2)c1	1.15%
CCc1ccccc1S(=O)(=O)Cc1ccc(C(=O)NCCc2ccccc2)o1	0.54%
Cc1nc2sc(C(c3ccco3)N3CCOCC3)c(O)n2n1 (stereo not drawn)	26.3% (active)
Cn1c2c(c(=O)n(C)c1=O)C(c1cccc(F)c1)C(C#N)=C(N)O2 (stereo not drawn)	12.7%
CCS(=O)(=O)Nc1ccc(C2=NN(S(=O)(=O)c3ccc(F)cc3)C(c3ccco3)C2)cc1 (stereo not drawn)	29.4% (active)
CCn1c(CNC(=O)c2ccc(OC)c(OC)c2)nnc1SCC(=O)Nc1ccccc1	-3.29%
Cc1ccn(C(CC(=O)c2ccc(Br)cc2)C(=O)O)n1 (stereo not drawn)	33.3% (active)
CC(C)NC(=S)N1CCN(S(C)(=O)=O)CC1	-5.54%
Cc1nc(-c2ccc(Cl)cc2)sc1C(=O)CBr	9.2%
O=C(O)CCn1cc(/C=C/C(=O)c2ccc(Cl)cc2)c(-c2cccc(Br)c2)n1	22.9% (active)
CC1(C(=O)NS(=O)(=O)c2ccccc2)CCN1C(=O)C/C=C/c1ccccc1 (stereo not drawn)	11%
CCc1ccc(NC(=O)CSc2nnc(-c3cnccn3)n2Cc2ccco2)cc1	23.2% (active)

SMILES	inhibition
CCN(CCCNC(=O)c1ccc2c(c1)NC(=O)CN2C)c1cccc(C)c1	76.6% (active)
COc1ccc(C(=O)/C=C/c2ccc(-c3ccccc3)cc2)cc1CSCC(=O)O	14.9%
Cc1ccc(-c2c3c(=O)n(C)c(=O)n(C)c3cn2-n2cnnc2)cc1	22.5% (active)
CCOc1cc(C(=O)Nc2c(C)ccc3nsnc23)cc(OCC)c1OCC	-10.9%
O=C(O)c1cc2ccccc2c(=O)s1	10.5%
Fc1ccc(Nc2nnns2)cc1	-1.08%
COc1ccc(NC(=O)/C(Cl)=C(/Cl)S(=O)Cc2ccc(C)cc2)cn1 (stereo not drawn)	96.3% (active)
COc1cc2c(C(=O)N(C)c3cc(Cl)ccc3OC)cn(C)c(=O)c2cc1OC	-8.81%
Fc1cccc(Cc2c(-c3cccc(Cl)c3)nc3ccc(Br)cn23)c1	-8.3%
O=C(CNc1ccc(F)cc1F)NC(=O)NCc1ccco1	-0.2%
C#CCOCCOCCOCCNc1nc(N2CCOCC2)nc(N2CCN(C(=O)[C@H](Cc3ccc(O)cc3)n3cc(CCO)nn3)CC2)n1	-5.39%
COc1ccc(CN2CCN(Cc3cn(C)nc3-c3ccccc3)CC2CCO)c(C)c1C (stereo not drawn)	8.28%
COCCNC(=O)c1ccc(Cn2c(SCC(=O)NCC3CCCO3)nc3ccc(Br)cc3c2=O)cc1 (stereo not drawn)	-3.04%
CCN1C(=O)/C(=C2\SC(N3CCCCC3)=NC2=O)c2ccccc21	-2.55%
COc1ccc(-c2cnc3c(c2)C(=O)N([C@H](C)CO)C[C@@H](C)[C@H](CN(C)Cc2ccccc2)O3)cc1	4.36%
C[C@H](NC(=O)c1[nH]cnc1C(=O)Nc1nccs1)c1ccccc1	1.59%
CCC(C(=O)Nc1c(C)cccc1C)n1c(-c2cc(C)cs2)nc2ccccc21 (stereo not drawn)	-1.93%
O=C(Cc1ccccc1Cl)N1CCOCC1	1.3%
